Where “and” joins values, the source holds several entries; their conditions need not be identical. Equal values may be shown once.

A short description of this experiment: blood-stage malaria parasite viability loss – strain 3D7, DAPI fluorescence, 100 nL, primary screen (AID 1184).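 Also: parasites grown inside human red blood cells in medium with human serum.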 To be noted: P. falciparum 3D7 growth, 3 d, higher = more signal.
Compound `Cc1ccc(S(=O)(=O)N[C@H]2COC(=O)[C@@H](C)COC(=O)[C@H](C)NC(=O)CC=C[C@H]2C)cc1` showed a z-score of -0.208.
For `C=CCN(C(=O)C1N(c2c(Cl)cccc2CO)C(=O)C2C(C(=O)O)C3C=CC21O3)C(C)(C)C` (stereo not given), the z-score was -1.76 and 0.0813.
As for `C=CCN(CCCC)C(=O)C(c1cccs1)N(CCOCCO)C(=O)/C=C\C(=O)O` (stereo not given), the z-score was 0.329 and -0.0611.
`CCCNC(=O)OC[C@H]1O[C@H](CCON=C(C)CCN2CCc3nc(-c4ccccc4)c(-c4ccccc4)cc3C2)C=C[C@@H]1Oc1ccc(OC)cc1` gave a z-score of -0.821.
The figure for `C=CCN(CCCC)C(=O)C1N(CCCCCCO)C(=O)C2C(C(=O)O)C3C=CC21O3` (stereo not given) is 1.51 and 1.68.
As to `COC(=O)C1=C(C)N(Cc2ccccc2)C2=C3C(=O)N(c4ccccc4)C(=O)[C@@H]3[C@@](O)(C(=O)OC)C(=O)N2[C@@H]1c1ccccc1`, the z-score is -0.441 and 0.347.
Consider `COc1ccc(O[C@H]2C=C[C@@H](c3ccccc3)O[C@@H]2COC(=O)CCC(C)=NO[C@H](C)c2cn([C@H](CO)Cc3ccccc3)nn2)cc1`, for which the z-score was -1.46 and -1.1.
For `C#CCCCON=C1C[C@@H](O)[C@@H](O)[C@@H]2[C@@H]3C(=O)N(C4CCCCC4)C(=O)[C@@H]3CC[C@H]12`, the z-score was found to be 1.43.
Then `COC(=O)C1=C(C)N(Cc2ccccc2)[C@]23O[C@](C(=O)OC)(C(=O)N2[C@@H]1c1ccccc1)[C@H]1C(=O)N(C)C(=O)[C@H]13`, with -0.979 and 0.027; and `C=C[C@@H](OC)[C@H](O)c1ccc(O)c(F)c1`, with 0.295 and 0.636.
